Rows were chosen to be rich in hits. Some 18% of all compounds tested hit in one or more screens of this group.
TDP1 cell CPT: qHTS for Inhibitors of human tyrosyl-DNA phosphodiesterase 1 (TDP1): qHTS in cells in presence of CPT | chicken DT40 Tdp1-/-;hTDP1 cells + 20 nM CPT, ATP luminescence, 48 h | Potency, µM (doses to about 46.2 µM), for inactives: top-dose activity change, negative = growth inhibition, most hits filed as inhibitors | 420,000 tested, 12% active; also: potency is read from the fitted curve at half-maximal effect; nearly all actives have a fitted effect of over 55% in size
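Chicken DT40 Tdp1-/- cells complemented with human TDP1, 400 cells/well, exposed to compounds plus 20 nM camptothecin for at least 48 h at 37 C; viability read as ATP content by CellTiter-Glo luminescence.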
CtBP-E1A blk: qHTS Assay for Inhibitors of the CtBP/E1A Interaction; activity change, % (test concentration not listed); 340,000 tested, 0.49% active; CtBP / adenovirus E1A interaction (AlphaScreen); AlphaScreen GST-E1A/His-CtBP binding, 1536-well; hits give low values; in the data active = activity change below about -65%; inconclusive = mostly about -30% to -63%
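Homogeneous bead-based format: GST-tagged E1A captured on glutathione donor beads, His-tagged CtBP on nickel acceptor beads; compounds precede bead addition by 2 h at 37 °C.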
IL-1B inflam inh: qHTS for Inhibitors of Inflammasome Signaling: IL-1-beta AlphaLISA Primary Screen. activity change, % at 57.5 µM. 360,000 tested, 4.7% active. AID 743279, 2014. THP-1 LPS/ATP IL-1B secretion, AlphaLISA, 16 h; hits give low values; in the data active = activity change below about -50%; inconclusive = mostly about -30% to -49%
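THP-1 cells pretreated 1 hr with compounds (up to 57.5 uM final), then stimulated with LPS (250 ng/mL final) plus ATP (1.25 mM final); secreted IL-1B measured by AlphaLISA after 16 hr, decreased signal indicating inhibition.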
DT40 TDP1 no CPT: qHTS for Inhibitors of human tyrosyl-DNA phosphodiesterase 1 (TDP1): qHTS in cells in absence of CPT. DT40 Tdp1-/- hTDP1 cells, no CPT, ATP luminescence, 48 h. Potency, µM (series often up to 46.2 µM), for the others: top-dose activity change, negative = growth inhibition, hits mostly inhibitors. 420,000 tested, 15% active; also: potency is read from the fitted curve at half-maximal effect; nearly all actives have a fitted effect of over 55% in size
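A cellular qHTS used chicken DT40 cells lacking endogenous Tdp1 but carrying stably transfected human TDP1. Compounds were applied without camptothecin, and cell growth kinetics were judged by ATP-dependent luminescence after ≥48 hr.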
Six1-Eya2 blk: qHTS Assay for Inhibitors of the Six1/Eya2 Interaction | AlphaScreen GST-Six1/His-Eya2 binding, biochemical; hits give low values | activity change, % (no concentration beside the values) | 360,000 tested, 0.56% active | AID 651725, 2012; in the data active = activity change below about -65%; inconclusive = mostly about -30% to -63%
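Homogeneous AlphaScreen proximity assay pairing GST-Six1 with His-tagged Eya2 (added as 5X mix: 250 nM and 500 nM) in 50 mM Tris pH 8.0, 300 mM NaCl, 1 mM TCEP. Glutathione donor and nickel acceptor beads; 1 h, 37 °C, dark.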
TDP1 inh: qHTS Assay for Inhibitors of Tyrosyl-DNA Phosphodiesterase (TDP1). recombinant TDP1, AlphaScreen DNA substrate cleavage. Potency, µM (highest dose often 130 µM), inactives show top-dose activity change, negative = inhibition, actives largely listed as inhibitors. 350,000 tested, 0.28% active. AID 485290, 2010; also: potency is read from the fitted curve at half-maximal effect; nearly all actives have a fitted effect of over 40% in size
Target sequence (Q9NUW8 whole entry, looked up): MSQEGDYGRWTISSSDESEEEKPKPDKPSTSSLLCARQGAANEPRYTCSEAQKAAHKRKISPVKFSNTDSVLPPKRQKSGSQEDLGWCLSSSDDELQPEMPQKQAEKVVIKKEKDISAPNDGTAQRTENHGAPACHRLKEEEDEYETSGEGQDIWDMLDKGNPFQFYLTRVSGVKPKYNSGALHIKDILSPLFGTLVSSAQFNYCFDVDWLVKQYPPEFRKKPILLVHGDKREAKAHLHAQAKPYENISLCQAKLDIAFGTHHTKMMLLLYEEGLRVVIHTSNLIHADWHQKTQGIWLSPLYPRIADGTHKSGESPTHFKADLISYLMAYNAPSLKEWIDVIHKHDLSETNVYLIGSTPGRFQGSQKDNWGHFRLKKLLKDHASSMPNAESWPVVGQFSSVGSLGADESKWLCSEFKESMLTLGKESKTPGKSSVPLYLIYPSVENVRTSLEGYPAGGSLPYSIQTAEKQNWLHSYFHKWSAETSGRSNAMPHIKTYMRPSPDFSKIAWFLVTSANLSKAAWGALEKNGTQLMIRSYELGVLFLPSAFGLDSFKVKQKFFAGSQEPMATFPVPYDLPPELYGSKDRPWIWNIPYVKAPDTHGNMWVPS
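Compounds were preincubated with Tdp1 (1 nM final) for 15 min at room temperature before substrate (15 nM final) started a 5 min reaction; beads (10 ug/ml final) were then added for 10 min before AlphaScreen detection.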
* marks the source's active call; other numbers are inactive results; ? = inconclusive; nt = no result shown; [ ] = dose if it differs, or a comment. Unless noted, calls follow the shape of the dose curve; as a rule, active = well fitted curve in the direction sought with a large enough effect; inconclusive = small, poorly fitted or top-dose-only effect, or another doubt; inactive = no such curve, though single readings can be large; an effect the other way counts as inactive or inconclusive. % is scaled to controls: 0 for no effect and ±100 for the full control effect.

SMILES | TDP1 cell CPT | CtBP-E1A blk | IL-1B inflam inh | DT40 TDP1 no CPT | Six1-Eya2 blk | TDP1 inh
COc1ccc(CCn2c(N)c(C(=O)NCc3ccco3)c3nc4ccccc4nc32)cc1OC | 23µM* | -22 | -20 | 16µM* | -25 | 4%
Cc1c(C)c2c(OCC(=O)NCC(O)c3ccccc3)cc3c(c2oc1=O)CCC(C)(C)O3 (centres undefined) | ? | 7 | -3 | ? | 6 | nt
CCCCCCC(=O)N1CCC(c2nc3c(nnn3Cc3ccccc3Cl)c(=O)[nH]2)CC1 | 18µM* | 0 | -16 | ? | -7 | 11%
Cc1ccc(C(C)C)cc1OCC(=O)NC1CCCCCCC1 | 18µM* | 9 | -57* | ? | 25 | nt
N#C/C(=C\c1c[nH]c2ccc(Br)cc12)c1ccccn1 | ? | -21 | -84* | 21µM* | -16 | nt
CC(O)(c1cccc(F)c1)c1nc(-c2cc3ccccc3o2)cs1 (centres undefined) | ? | 7 | 27 | 23µM* | 7 | nt
Cc1ccc(NC(=S)N(CCN(C)C)C(C)c2ccco2)cc1Cl (centres undefined) | ? | nt | -9 | ? | -15 | 4%
O=C(CSc1nnc(N2CCCC2)n1-c1cccc(Cl)c1)N1CCN(c2ccccn2)CC1 | ? | -3 | -24 | 21µM* | 4 | nt
CC(C)[C@H]1c2ccc(F)cc2CC[C@@]1(CCN(C)CCCc1nc2ccccc2[nH]1)OC(=O)C1CC1 | 5µM* | nt | nt | 4.5µM* | nt | 12%
O=C(O)c1cccc(N(CCO)CCO)c1 | -6% | -5 | 5 | 12% | 4 | nt
Cc1ccccc1C(=O)N1CCC(C(=O)Nc2ccc(S(=O)(=O)N3CCOCC3)cc2)CC1 | ? | nt | 27 | ? | 5 | 1%
CCCCNC(=O)c1nc(C2CCN(S(=O)(=O)c3ccccc3)CC2)oc1-c1cccc(C(F)(F)F)c1 | ? | 14 | -24 | -19% | 4 | nt
CC(Sc1ncc(S(=O)(=O)c2ccc(C(C)C)cc2)c(N)n1)C(=O)Nc1ccccc1 (centres undefined) | 16µM* | nt | nt | 26µM* | nt | 6%
COc1ccc(CCNC(=O)c2cc(-c3ccco3)on2)cc1OC | 10µM* | 4 | ? | 16µM* | -11 | 5%
Cc1ccc2nc(-c3ccncc3)c(Nc3ccc(C(C)C)cc3)n2c1 | 6.5µM* | nt | nt | 7.3µM* | nt | 2%[12.3 µM]
Cc1nn2c(N3CCOCC3)c3c(nc2c1-c1ccccc1)CCCC3 | ? | 14 | -18 | ? | 12 | -8%
CC1(C)CC(=O)C2=C(C1)OC1=C(C(=O)CC(C)(C)C1)C2c1ccccc1 | -19% | -18 | -10 | -16% | -2 | -2%
CCc1ccccc1NC(=O)Cn1nnc(C(=O)Nc2ccc(C)c(F)c2)c1N | -4% | nt | nt | -4% | nt | 5%
CCOC(=O)c1c(S(=O)(=O)NCC(=O)Nc2ccc(C(C)=O)cc2)c(C)n(C)c1C | -25% | nt | nt | -18% | nt | -2%
CCOC(=O)[C@]12CCCC=C1N(CCC1=CCCCC1)C(=O)[C@H](CC(=O)NCc1cccc3ccccc13)C2 | ? | -7 | 13 | 16µM* | -12 | nt
C=CCn1c(Cc2cccs2)nnc1SCC(=O)Nc1ccc(C(=O)OCC)cc1 | -8% | 1 | -24 | -14% | -5 | 4%
CC(C)(C)c1ccc(S(=O)(=O)CC(O)CSc2nc3c(cc2C#N)CCCC3)cc1 (centres undefined) | -17% | 3 | 16 | -7% | 1 | 5%
COCC(C)NCC(=O)NC(C)CCc1ccccc1 (centres undefined) | -1% | 2 | 9 | -26% | 11 | -6%
